Results reported in the supplement of paper PMC12645437, “Orthogonal IMiD-Degron Pairs Induce Selective Protein Degradation in Cells” (ACS Chemical Biology, 2025).
In all, about 8,300 sequences were measured (“log2 fold change of degron read counts, EGFP-low vs EGFP+ sorted cells (limma voom), compound-induced degradation”: median about -1.1, highest 2% from about 3.2 on). What follows is part of a selection rich in the highest values, with near analogues and random picks from the rest.

T1: CRBN, Q96SW2
T1 chain: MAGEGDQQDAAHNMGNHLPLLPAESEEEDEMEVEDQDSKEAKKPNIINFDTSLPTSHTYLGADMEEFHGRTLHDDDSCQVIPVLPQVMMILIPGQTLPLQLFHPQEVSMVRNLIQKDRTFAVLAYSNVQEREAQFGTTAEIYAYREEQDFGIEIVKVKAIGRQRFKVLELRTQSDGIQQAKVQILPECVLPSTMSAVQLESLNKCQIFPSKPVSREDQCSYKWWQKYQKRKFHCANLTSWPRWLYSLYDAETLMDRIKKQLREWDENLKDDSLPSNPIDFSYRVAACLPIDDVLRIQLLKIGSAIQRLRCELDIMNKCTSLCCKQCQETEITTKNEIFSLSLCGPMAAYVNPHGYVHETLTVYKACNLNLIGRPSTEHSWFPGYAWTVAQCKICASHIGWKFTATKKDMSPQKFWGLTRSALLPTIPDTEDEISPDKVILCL

B1: 46F_47H_49E_50I_52G_53A_54D_55F_67L_, Q9UKT9 (peptide)
chain: FHCEICGADFTQKGNLLRHIKL
B2: 46F_47E_49E_50I_52G_53A_54P_55F_67L_, Q9UKT9 (peptide)
chain: FECEICGAPFTQKGNLLRHIKL
B3: 46F_47T_49E_50I_52G_53A_54P_55F_67L_, Q9UKT9 (peptide)
chain: FTCEICGAPFTQKGNLLRHIKL
B4: 46F_47L_49E_50I_52G_53A_54P_55F_67L_, Q9UKT9 (peptide)
chain: FLCEICGAPFTQKGNLLRHIKL
B5: 46F_47H_49E_50I_52G_53A_54F_55F_67L_, Q9UKT9 (peptide)
chain: FHCEICGAFFTQKGNLLRHIKL
B6: 46F_47A_49E_50I_52G_53A_54P_55F_67L_, Q9UKT9 (peptide)
chain: FACEICGAPFTQKGNLLRHIKL
B7: 46F_47R_49E_50I_52G_53A_54P_55F_67L_, Q9UKT9 (peptide)
chain: FRCEICGAPFTQKGNLLRHIKL
B8: 46F_47D_49E_50I_52G_53A_54P_55F_67L_, Q9UKT9 (peptide)
chain: FDCEICGAPFTQKGNLLRHIKL
B9: 46F_47H_49E_50I_52G_53A_54P_55F_67L_, Q9UKT9 (peptide)
chain: FHCEICGAPFTQKGNLLRHIKL
B10: 46F_47L_49E_50Q_52G_53A_54M_55F_67L_, Q9UKT9 (peptide)
chain: FLCEQCGAMFTQKGNLLRHIKL
B11: 46F_47E_49D_50I_52G_53A_54I_55F_67L_, Q9UKT9 (peptide)
chain: FECDICGAIFTQKGNLLRHIKL
B12: 46F_47Q_49N_50Q_52G_53A_54F_55F_67L_, Q9UKT9 (peptide)
chain: FQCNQCGAFFTQKGNLLRHIKL
B13: 46F_47I_49E_50Q_52G_53A_54N_55F_67L_, Q9UKT9 (peptide)
chain: FICEQCGANFTQKGNLLRHIKL
B14: 46F_47R_49N_50I_52G_53A_54S_55F_67L_, Q9UKT9 (peptide)
chain: FRCNICGASFTQKGNLLRHIKL
B15: 46F_47G_49D_50I_52G_53A_54R_55F_67L_, Q9UKT9 (peptide)
chain: FGCDICGARFTQKGNLLRHIKL
B16: 46F_47A_49D_50I_52G_53A_54R_55F_67L_, Q9UKT9 (peptide)
chain: FACDICGARFTQKGNLLRHIKL
B17: 46F_47W_49D_50I_52G_53A_54R_55F_67L_, Q9UKT9 (peptide)
chain: FWCDICGARFTQKGNLLRHIKL
B18: 46F_47Q_49D_50I_52G_53A_54R_55F_67L_, Q9UKT9 (peptide)
chain: FQCDICGARFTQKGNLLRHIKL
B19: 46F_47Y_49D_50I_52G_53A_54R_55F_67L_, Q9UKT9 (peptide)
chain: FYCDICGARFTQKGNLLRHIKL
B20: 46F_47C_49D_50I_52G_53A_54R_55F_67L_, Q9UKT9 (peptide)
chain: FCCDICGARFTQKGNLLRHIKL
B21: 46F_47R_49D_50I_52G_53A_54R_55F_67L_, Q9UKT9 (peptide)
chain: FRCDICGARFTQKGNLLRHIKL
B22: 46F_47L_49D_50I_52G_53A_54R_55F_67L_, Q9UKT9 (peptide)
chain: FLCDICGARFTQKGNLLRHIKL
B23: 46F_47D_49D_50I_52G_53A_54R_55F_67L_, Q9UKT9 (peptide)
chain: FDCDICGARFTQKGNLLRHIKL
B24: 46F_47F_49D_50I_52G_53A_54R_55F_67L_, Q9UKT9 (peptide)
chain: FFCDICGARFTQKGNLLRHIKL
B25: 46F_47T_49D_50I_52G_53A_54R_55F_67L_, Q9UKT9 (peptide)
chain: FTCDICGARFTQKGNLLRHIKL
B26: 46F_47V_49D_50I_52G_53A_54R_55F_67L_, Q9UKT9 (peptide)
chain: FVCDICGARFTQKGNLLRHIKL

Molecular target: T1, CRBN, Q96SW2
Test: log2 fold change of degron read counts, EGFP-low vs EGFP+ sorted cells (limma voom), compound-induced degradation; higher = more compound-induced degradation of the degron-EGFP fusion; degrons are variants of IKZF1/3 zinc finger 2; compound dose not given here
Details: Jurkat, 18 h
[1] = compound: compound 19 (5-tert-butyl-thalidomide)
[2] = compound: compound 22 (5-morpholino-thalidomide)
[3] = compound: compound 33 (diphenyl IMiD analogue)
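Also: pooled lentiviral library of zinc finger degron-EGFP fusions in mCherry-positive Jurkat cells, FACS-sorted after compound exposure, with degron abundance counted by next-generation sequencing.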

Sequence | log2 fold change of degron read counts [1] | log2 fold change of degron read counts [2] | log2 fold change of degron read counts [3] | log2 fold change of degron read counts (compound: thalidomide)
B1 | -1.38 | -3.23 | -1.06 | -2.34
B2 | 2.7 | -0.51 | 1.41 | 2.07
B3 | 2.99 | 3.21 | 2.47 | 3.17
B4 | 2.96 | 2.82 | 2.69 | 3.17
B5 | 0.885 | -0.276 | 0.198 | -1.2
B6 | 3.6 | 2.51 | 0.463 | 1.72
B7 | 3.62 | 3.98 | 3.31 | 3.58
B8 | 2.21 | 0.891 | -0.242 | 0.789
B9 | 4 | 3.46 | 2.38 | 1.9
B10 | -2.2 | -2.48 | -0.823 | -1.31
B11 | -1.92 | -1.75 | -0.965 | 0.171
B12 | -2.56 | -2.44 | -1.62 | -1.28
B13 | -2.09 | -0.316 | 0.362 | 0.322
B14 | 0.331 | 0.291 | 0.894 | 0.839
B15 | 2.15 | 0.817 | -1.24 | 0.195
B16 | 3.46 | 1.91 | -1.69 | -0.979
B17 | 3.15 | 3.82 | 0.741 | 0.265
B18 | -1.01 | 1.3 | 0.0735 | 3.03
B19 | 3.31 | 3.35 | 0.716 | -0.312
B20 | 2.34 | 2.23 | 0.356 | 1.57
B21 | -1.84 | -2.03 | -1.21 | -0.575
B22 | -0.594 | -2.06 | -0.802 | 0.425
B23 | 1.85 | 0.0154 | -1.13 | -0.0241
B24 | 3.58 | 3.35 | 0.994 | 0.0481
B25 | 1.44 | 2.55 | 0.655 | 1.76
B26 | 0.23 | 1.75 | -0.304 | 1.47
